Data taken from PubChem BioAssay (NCI).
The panel holds about 83,000 compounds, 20% with a hit somewhere; the sample as a whole holds those more often.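 Growth was measured after 48 h exposure to one concentration of compound in 96-well plates. Values under 10 count as active.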 Calls of active or inactive are those of the source.

Columns and labels:
Test in all cases: NCI-60 one-dose screen, 48 h (100 = growth as untreated, 0 = no growth, -100 = all killed)
[1] = tested on: NCI-H23 lung; conditions: 10 µM unless noted
[2] = tested on: NCI-H226 lung; conditions: 10 µM unless noted
[3] = tested on: NCI-H322M lung; conditions: 10 µM unless noted
[4] = tested on: HOP-62 NSCLC; conditions: 10 µM unless noted
[5] = tested on: NCI-H522 lung; conditions: 10 µM
[6] = tested on: 786-0 renal; conditions: 10 µM unless noted
[7] = tested on: COLO 205 colon; conditions: 10 µM unless noted
[8] = tested on: K-562 leukemia; conditions: 10 µM unless noted
[9] = tested on: MALME-3M melanoma; conditions: 10 µM unless noted
[10] = tested on: RXF 393 renal; conditions: 10 µM unless noted
[11] = tested on: SF-295 CNS; conditions: 10 µM unless noted
[12] = tested on: SF-539 CNS; conditions: 10 µM unless noted
[13] = tested on: M14 melanoma; conditions: 10 µM unless noted
[14] = tested on: NCI-H460 lung; conditions: 10 µM unless noted
[15] = tested on: HOP-92 NSCLC; conditions: 10 µM
[16] = tested on: A549/ATCC NSCLC; conditions: 10 µM unless noted
[17] = tested on: DU-145 prostate; conditions: 10 µM unless noted
[18] = tested on: MDA-MB-231 breast; conditions: 10 µM unless noted
[19] = tested on: SF-268 CNS; conditions: 10 µM unless noted
[20] = tested on: UACC-257 melanoma; conditions: 10 µM unless noted

Measured: growth

Cc1ccc(C(=O)NN)cc1
inactive: [1] 101% | [2] 109% | [3] 127% | [4] 104% | [5] 102% | [6] 106% | [7] 115% | [8] 91.6% | [9] 117% | [10] 103% | [11] 111% | [12] 114% | [13] 113%

COc1cc(CCNc2cnc3cc(N)cc(N)c3n2)cc(OC)c1
inactive: [1] 107% | [2] 99.4% | [3] 102% | [14] 120% | [15] 154% | [5] 98.2% | [16] 112% | [6] 101% | [7] 136% | [17] 118% | [8] 35.3% | [9] 146% | [18] 96.7% | [10] 114% | [19] 109% | [11] 116% | [12] 123% | [20] 111%

N#CCCCCCCCCCCC#N
inactive: [1] 93.8% | [2] 111% | [3] 114% | [4] 104% | [5] 86% | [16] 93.3% | [6] 99.9% | [7] 111% | [17] 106% | [8] 103% | [9] 139% | [18] 105% | [10] 113% | [19] 109% | [11] 92% | [12] 108% | [20] 87.7% | [13] 103%

COc1cc(NC(C)CCCN)c2nccc(C)c2c1OC (configuration not stated)
inactive: [1] 51.8% | [2] 97.2% | [3] 103% | [14] 109% | [15] 47.9% | [5] 31.6% | [16] 144% | [6] 98.8% | [7] 50.6% | [17] 71.3% | [8] 65% | [9] 104% | [18] 59.5% | [10] 164% | [19] 126% | [11] 115% | [12] 41.3% | [20] 112%

CCOC(=O)C1=C(c2ccccc2)NC(=O)NC1CN1C(=O)c2ccccc2C1=O (configuration not stated)
inactive: [1] 93.9% | [2] 105% | [3] 118% | [14] 105% | [15] 72.9% | [5] 108% | [16] 127% | [6] 102% | [7] 116% | [17] 105% | [8] 50.6% | [9] 71.2% | [18] 108% | [10] 116% | [19] 93.7% | [11] 115% | [12] 106% | [20] 112%

CCCCCCNC(=O)Oc1ccc(/C(=C(/C)Cc2ccc(OC)cc2)c2ccc(OCCN3CCCCC3)cc2)cc1
inactive: [1] 90.9% | [2] 92% | [3] 89.5% | [4] 91.2% | [15] 60.5% | [16] 77.6% | [6] 78.5% | [7] 79.4% | [17] 98.9% | [8] 36.8% | [9] 101% | [18] 84.5% | [10] 84.4% | [19] 81.9% | [11] 105% | [12] 91.8% | [20] 88.9% | [13] 84.6%

CCOc1ccc2nc3ccc(Cl)cc3nc2c1
active: [10] -13%
inactive: [1] 65.4% | [2] 81.3% | [3] 96.6% | [14] 95.9% | [15] 73.9% | [5] 76.9% | [16] 94.9% | [6] 81.1% | [7] 114% | [17] 92.2% | [8] 52.8% | [9] 127% | [18] 106% | [19] 107% | [11] 110% | [12] 92.7% | [20] 101%

CC(=O)c1cc(Nc2cc(C)nc(N)n2)cc(C(C)=O)c1
inactive: [1] 83.2% | [2] 101% | [3] 107% | [14] 104% | [15] 71.9% | [5] 99.8% | [16] 116% | [6] 95.3% | [7] 117% | [17] 91.3% | [8] 81.3% | [9] 45.3% | [18] 106% | [10] 108% | [19] 99.8% | [11] 114% | [12] 91.2% | [20] 103%

c1ccc(Nc2ccccn2)cc1
inactive: [1] 103% | [2] 130% | [3] 106% | [14] 115% | [15] 97.9% | [5] 91.7% | [16] 98.9% | [6] 95.1% | [7] 99.8% | [17] 111% | [8] 89.5% | [9] 103% | [18] 96.6% | [10] 113% | [19] 115% | [11] 102% | [12] 99.5% | [20] 104% | [13] 107%

CC1=C(C)C(=O)C(C(C)C2=C(C)C(=O)C(C)=C(C)C2=O)=C(C)C1=O
inactive: [1] 84.6% | [2] 124% | [3] 111% | [14] 95.9% | [15] 114% | [5] 91.2% | [16] 102% | [6] 88.1% | [7] 104% | [17] 92.7% | [8] 37.5% | [9] 119% | [18] 94.2% | [10] 11.3% | [19] 101% | [11] 128% | [12] 81.2% | [20] 92.7%

COc1ccc2nc3cc(Cl)ccc3c(NCCCNC(C)=O)c2c1
active: [14] 7.26%
inactive: [1] 37% | [2] 34.1% | [3] 34.4% | [15] 50.4% | [5] 52.5% | [16] 23.9% | [6] 48.9% | [7] 23.7% | [17] 29.4% | [8] 23.9% | [9] 40% | [18] 56.8% | [10] 32.9% | [19] 43% | [11] 45.7% | [12] 20.1% | [20] 43.1% | [13] 44.4%

Oc1ccccc1/C=N/N=C\c1ccccc1Cl
inactive: [1] 88.3% | [2] 76.8% | [3] 97.6% | [14] 99% | [15] 77.5% | [5] 92.3% | [16] 101% | [6] 100% | [7] 109% | [17] 99.5% | [8] 77.1% | [9] 103% | [18] 72.6% | [10] 97.3% | [19] 91.9% | [11] 98.7% | [12] 105% | [20] 104% | [13] 91%

CCc1ccc(C(=Nc2ccc(N(C)C(=O)CN3CCN(C)CC3)cc2)c2c(O)[nH]c3ccc(C(=O)OC)cc23)cc1
active: [1] -60.5% | [2] -26.2% | [3] -39.7% | [14] -74.5% | [15] -70.7% | [5] -64.1% | [16] -29.3% | [6] -93.3% | [7] -69.4% | [17] -11.5% | [8] -60.7% | [9] -91.8% | [18] -71% | [10] -96.8% | [19] -69.9% | [11] -88% | [12] -98.5% | [20] -67.4% | [13] -86.7%

CC(=O)/C(=C/c1ccc(-c2ccccc2)cc1)C(=O)c1ccccc1
inactive: [1] 91.6% | [2] 83.1% | [3] 100% | [14] 99.8% | [15] 89.9% | [5] 61.7% | [16] 76.4% | [6] 92% | [7] 93.6% | [17] 87.1% | [8] 64.2% | [9] 89.3% | [18] 92.5% | [10] 90.6% | [19] 85.9% | [11] 92.3% | [12] 85.1% | [20] 80.2% | [13] 79.8%

c1ccc2[nH]c(-c3ccc(OCCCCCOc4ccc(-c5nc6ccccc6[nH]5)cc4)cc3)nc2c1
active: [14] -19.8% | [15] -75% | [8] -13.8% | [9] -30.8% | [10] -74.2% | [19] -37.7% | [12] -12.8% | [13] -38.6%
inactive: [1] 40.9% | [2] 103% | [3] 72.7% | [5] 30.9% | [16] 12.7% | [6] 14.7% | [7] 121% | [17] 21.4% | [18] 40.5% | [11] 53% | [20] 71.4%

COc1cc(N)c2nccc(C)c2c1OC
inactive: [1] 115% | [2] 101% | [3] 106% | [14] 112% | [15] 81.7% | [5] 133% | [16] 117% | [6] 103% | [7] 116% | [17] 100% | [8] 92.1% | [9] 95.8% | [18] 91.2% | [19] 114% | [11] 116% | [12] 82% | [20] 92.5%
active: [10] -4.59%

Cc1sc(NC(=O)c2ccc(C(C)(C)C)cc2)c(C(=O)O)c1C
inactive: [1] 62.9% | [2] 92.3% | [3] 97.3% | [14] 50.9% | [15] 66.3% | [5] 56.3% | [16] 24.4% | [6] 73.8% | [7] 55.6% | [17] 61.6% | [8] 38.1% | [9] 111% | [18] 105% | [10] 114% | [19] 88.1% | [11] 35.7% | [12] 65.8% | [20] 101%
